Data taken from PubChem BioAssay AID588773 (The Scripps Research Institute Molecular Screening Center, 2011).
A number with no mark means an inactive call.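 How the source made its calls: active means inhibition of plasma PAF acetylhydrolase at a set limit or more at 0.1 µM, with tenfold selectivity over all off-targets; inactive means inhibition below the limit or weaker selectivity.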

Assay: competitive ABPP of pPAFAH versus proteome off-targets – biochemical, gel-based, FP-Rh fluorescence, mouse, HTS hit compounds, selectivity assay for pPAFAH inhibitor project, late-stage follow-up (AID 588773)
Details: MW 30 kDa protein, at 10 µM, stronger effect = higher value

SMILES | inhibition
CN(C)C(=O)Oc1noc2cc(Cl)ccc12 | 14%
O=C(Oc1ccc([N+](=O)[O-])cc1)N1CCC(N2CCCCC2)CC1 | 27%
